Data taken from PubChem BioAssay.
Activity calls are given as the source filed them.

Tests used:
Albumin (Bos taurus) = Albumin (Bos taurus) (UniProt P02769); assay: bovine serum albumin binders on microarray, profiling panel, artefact control for SMM control protein annotation, biochemical, small-molecule microarray, Alexa647 label, 635/667 nm fluorescence (AID 1118); details: BSA-A647 binding, fluorescence 635 nm, higher = more signal;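 note: score merges 667 nm emission intensity and signal-to-noise per printed compound spot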
[1] = small-molecule microarray binders of probe aXIP, primary screen, biochemical, NeuroSMM set, 635/667 nm fluorescence (AID 1119); details: higher = more signal, called active from +8 up or from −8 down;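 note: probe is the protein aXip251-270 applied at 1 µg/mL to compound-printed slides; binding of probe to printed compounds measured as 667 nm fluorescence plus signal to noise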
[2] = small-molecule binders of probe aNOTCH3, primary screen, biochemical, small-molecule microarray, 635/667 nm fluorescence (AID 1120); details: higher = more signal;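 note: probe is a biotin-tagged antibody raised against NOTCH3 rather than NOTCH3 protein; score merges spot fluorescence near 667 nm with spot signal to noise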
[3] = small-molecule binders of probe aNOTCH2, primary screen, biochemical, small-molecule microarray, 635/667 nm fluorescence (AID 1121); details: higher = more signal;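 note: score merges feature fluorescence read at 667 nm with its signal to noise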
[4] = molecular target: Carbonic anhydrase 2 (Homo sapiens) (UniProt P00918); assay: CAII small-molecule binders, profiling panel, biochemical, small-molecule microarray, Alexa647-labelled CAII (AID 1122); details: CAII-A647 binding fluorescence, higher = more signal
[5] = COS7 lysate on small-molecule microarray, probe aHis, 635 nm (AID 1123); details: COS7 cell lysate, fluorescence, higher = more signal;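 note: z-score combines 667nm fluorescence intensity with signal-to-noise per printed compound spot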
[6] = compound binding in COS7 lysate, probe aLAP1, primary screen, cell lysate, small-molecule microarray (AID 1124); details: probe aLAP1, fluorescence, higher = more signal;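 note: lysate comes from COS7 cells expressing LAP1 and is applied at 0.3 µg/mL; score merges spot fluorescence near 667 nm with signal-to-noise over triplicate slides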
Sam68 (KHDRBS1) = assay: Sam68 small-molecule binders, primary screen, biochemical, small-molecule microarray, 635 nm fluorescence (AID 1125); details: small-molecule microarray binding, higher = more signal;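 note: score merges 667 nm channel intensity with signal to noise over triplicate slides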
[7] = tested on: Chordin-like protein 2 (CHRDL2); assay: CHRDL2 small-molecule binders, primary screen, biochemical, small-molecule microarray, 635 nm fluorescence (AID 1126); details: small-molecule microarray binding, fluorescence 635 nm; higher = more signal;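 note: printed compound slides probed with Chrdl2 protein at 4 µg/mL for 1 h at 4 C; score merges 667 nm emission intensity with signal to noise over three replicate slides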
[8] = molecular target: Concanavalin-A (Canavalia ensiformis) (UniProt P02866); assay: ConA small-molecule binders, primary screen, artefact control for SMM control protein annotation, biochemical, small-molecule microarray, Alexa647 label, 635 nm (AID 1127); details: ConA-A647 binding fluorescence, higher = more signal;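 note: z combines 667 nm emission intensity with signal-to-noise across three replicate slides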
[9] = anti-His antibody binders, primary screen, artefact control for SMM control protein annotation, biochemical, small-molecule microarray, 635 nm fluorescence (AID 1128); details: anti-His Alexa647 antibody binding, higher = more signal;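 note: score merges feature fluorescence with signal-to-noise for each printed compound spot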
[10] = tested on: Human papillomavirus type 1a E7 protein (residues 1-88); assay: HPV1a E7 small-molecule binders, primary screen, biochemical, small-molecule microarray, residues 1-88, 635 nm (AID 1129); details: small-molecule microarray binding, fluorescence 635 nm; higher = more signal
[11] = molecular target: Focal adhesion kinase 1 (Homo sapiens) (UniProt Q05397); assay: small-molecule microarray binders of FAK, primary screen, biochemical, 635/667 nm fluorescence, BSA, DTT (AID 1130); details: PTK2 binding, 635 nm fluorescence, higher = more signal;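 note: composite of spot emission at 667 nm and signal to noise over triplicate slides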
[12] = tested on: Fibrinogen (Alexa647-labelled); assay: fibrinogen binders on compound microarrays, profiling panel, artefact control for SMM control-protein annotation, biochemical, small-molecule microarray, 635/667 nm fluorescence (AID 1131); details: fibrinogen-A647 binding fluorescence, higher = more signal;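 note: z-score merges 667 nm fluorescence with per-spot signal-to-noise over triplicate slides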
[13] = molecular target: Follistatin (Homo sapiens) (UniProt P19883); assay: follistatin binders on small-molecule microarrays, primary screen, biochemical, small-molecule microarray, 635/667 nm fluorescence (AID 1132); details: FST binding, 635 nm fluorescence, higher = more signal
[14] = molecular target: Fibroblast growth factor 2 (Homo sapiens) (UniProt P09038); assay: FGF2 binders on small-molecule microarrays, primary screen, biochemical, small-molecule microarray, 635/667 nm fluorescence (AID 1133); details: small-molecule microarray binding, FGF2, fluorescence 635/667; higher = more signal
[15] = mitochondrial membrane potential change in A549 cells, profiling panel, cell-based, JC-1 fluorescence, basal, 24 h, 100 nL (AID 1138); details: higher = more signal;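 note: A549 lung adenocarcinoma cells under basal conditions with no added stimulus; test concentration not given here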
Lefty1 = Lefty1 binders on small-molecule microarrays, primary screen, biochemical, small-molecule microarray, 635/667 nm fluorescence (AID 1139); details: small-molecule microarray binding, fluorescence 635/667; higher = more signal
[16] = tested on: wheat germ agglutinin (Triticum aestivum), Alexa647-labelled; assay: wheat germ agglutinin binders on compound microarrays, profiling panel, artefact control for SMM control-protein annotation, biochemical, small-molecule microarray, 635/667 nm fluorescence (AID 1140); details: WGA-A647 binding, 635 nm fluorescence, higher = more signal;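 note: score merges 667 nm feature emission with signal to noise over triplicate slides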
[17] = molecular target: Luciferin 4-monooxygenase (Photinus pyralis) (UniProt P08659); assay: firefly luciferase enzyme inhibitors, primary screen, biochemical, luminescence, purified enzyme, 2006 set (AID 1141); details: SteadyGlo luminescence, 30 min, higher = more signal, called active from +8 up or from −8 down;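 note: cell-free assay with purified firefly luciferase at 100 ng per well in PBS; test concentration not given here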
Sequence of Luciferin 4-monooxygenase (Photinus pyralis) (P08659 whole entry, looked up): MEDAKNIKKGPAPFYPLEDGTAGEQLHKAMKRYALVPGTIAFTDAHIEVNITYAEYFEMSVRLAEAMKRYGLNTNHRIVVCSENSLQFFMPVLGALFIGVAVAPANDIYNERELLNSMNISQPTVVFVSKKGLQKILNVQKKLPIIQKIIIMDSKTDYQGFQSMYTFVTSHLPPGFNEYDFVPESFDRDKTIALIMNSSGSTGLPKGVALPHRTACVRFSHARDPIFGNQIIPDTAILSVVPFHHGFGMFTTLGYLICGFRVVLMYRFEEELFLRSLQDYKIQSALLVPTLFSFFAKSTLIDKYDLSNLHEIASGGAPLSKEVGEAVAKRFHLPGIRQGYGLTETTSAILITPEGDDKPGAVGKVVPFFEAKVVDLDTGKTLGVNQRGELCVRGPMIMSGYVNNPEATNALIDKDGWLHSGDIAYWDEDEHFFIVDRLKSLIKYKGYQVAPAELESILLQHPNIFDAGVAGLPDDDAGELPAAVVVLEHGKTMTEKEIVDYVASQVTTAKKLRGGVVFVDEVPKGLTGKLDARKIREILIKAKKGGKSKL

Sequence of Concanavalin-A (Canavalia ensiformis) (P02866 whole entry, looked up): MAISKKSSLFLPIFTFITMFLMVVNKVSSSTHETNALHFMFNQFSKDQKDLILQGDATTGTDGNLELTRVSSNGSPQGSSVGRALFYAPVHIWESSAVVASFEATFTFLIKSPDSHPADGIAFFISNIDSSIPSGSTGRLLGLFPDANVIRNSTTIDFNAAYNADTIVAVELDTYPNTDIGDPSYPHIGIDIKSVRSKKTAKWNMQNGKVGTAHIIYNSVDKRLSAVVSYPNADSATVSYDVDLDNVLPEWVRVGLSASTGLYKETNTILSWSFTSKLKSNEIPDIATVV
Sequence of Focal adhesion kinase 1 (Homo sapiens) (Q05397 whole entry, looked up): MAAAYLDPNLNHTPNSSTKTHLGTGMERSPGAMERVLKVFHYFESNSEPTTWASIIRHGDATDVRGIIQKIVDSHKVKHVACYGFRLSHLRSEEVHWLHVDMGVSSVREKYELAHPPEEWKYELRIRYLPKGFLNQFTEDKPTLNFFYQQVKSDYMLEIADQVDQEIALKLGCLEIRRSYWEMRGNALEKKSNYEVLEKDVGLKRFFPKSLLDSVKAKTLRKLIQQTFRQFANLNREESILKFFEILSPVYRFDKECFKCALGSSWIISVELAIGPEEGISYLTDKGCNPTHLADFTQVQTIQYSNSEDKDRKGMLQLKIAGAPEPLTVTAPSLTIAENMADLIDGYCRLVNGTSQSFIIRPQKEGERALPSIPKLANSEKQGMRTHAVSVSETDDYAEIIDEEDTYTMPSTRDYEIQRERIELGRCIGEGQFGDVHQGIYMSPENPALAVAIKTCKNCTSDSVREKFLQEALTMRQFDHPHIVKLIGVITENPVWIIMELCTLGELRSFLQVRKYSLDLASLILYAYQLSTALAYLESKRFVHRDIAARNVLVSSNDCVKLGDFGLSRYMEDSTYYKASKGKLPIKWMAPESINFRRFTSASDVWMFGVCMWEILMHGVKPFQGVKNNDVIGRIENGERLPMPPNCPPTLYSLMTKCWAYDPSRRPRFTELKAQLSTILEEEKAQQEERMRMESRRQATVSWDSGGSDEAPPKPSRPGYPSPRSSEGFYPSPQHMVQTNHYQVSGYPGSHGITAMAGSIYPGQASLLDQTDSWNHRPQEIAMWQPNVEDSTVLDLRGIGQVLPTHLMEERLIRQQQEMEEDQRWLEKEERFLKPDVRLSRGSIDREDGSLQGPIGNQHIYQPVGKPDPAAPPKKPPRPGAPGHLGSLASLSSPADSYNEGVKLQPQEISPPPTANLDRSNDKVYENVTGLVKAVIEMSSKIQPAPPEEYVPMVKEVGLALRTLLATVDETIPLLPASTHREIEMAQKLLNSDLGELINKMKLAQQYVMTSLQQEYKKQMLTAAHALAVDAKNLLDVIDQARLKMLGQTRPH
Sequence of Fibroblast growth factor 2 (Homo sapiens) (P09038 whole entry, looked up): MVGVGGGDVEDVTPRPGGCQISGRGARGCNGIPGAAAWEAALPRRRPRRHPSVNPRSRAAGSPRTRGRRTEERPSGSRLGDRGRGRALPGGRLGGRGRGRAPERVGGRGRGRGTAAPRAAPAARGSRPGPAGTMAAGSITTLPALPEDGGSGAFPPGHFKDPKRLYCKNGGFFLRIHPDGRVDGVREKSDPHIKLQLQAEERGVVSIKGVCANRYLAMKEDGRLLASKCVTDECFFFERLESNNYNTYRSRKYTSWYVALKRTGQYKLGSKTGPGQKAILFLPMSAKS
Sequence of Albumin (Bos taurus) (P02769 whole entry, looked up): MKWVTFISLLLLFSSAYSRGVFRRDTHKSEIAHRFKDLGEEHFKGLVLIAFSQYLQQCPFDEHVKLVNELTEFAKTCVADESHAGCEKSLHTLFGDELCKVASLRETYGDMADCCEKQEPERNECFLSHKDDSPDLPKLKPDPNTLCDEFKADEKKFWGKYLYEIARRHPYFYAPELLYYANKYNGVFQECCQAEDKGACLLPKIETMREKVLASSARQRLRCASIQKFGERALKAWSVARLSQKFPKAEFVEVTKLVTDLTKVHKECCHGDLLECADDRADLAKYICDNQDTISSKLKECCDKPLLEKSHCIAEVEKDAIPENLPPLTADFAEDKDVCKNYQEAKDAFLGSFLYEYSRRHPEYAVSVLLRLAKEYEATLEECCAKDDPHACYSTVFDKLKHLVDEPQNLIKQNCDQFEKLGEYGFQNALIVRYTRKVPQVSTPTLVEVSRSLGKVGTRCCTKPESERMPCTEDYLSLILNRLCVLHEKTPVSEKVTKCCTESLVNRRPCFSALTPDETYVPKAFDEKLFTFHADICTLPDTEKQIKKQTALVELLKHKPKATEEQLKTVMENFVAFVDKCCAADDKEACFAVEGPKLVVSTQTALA
Sequence of Follistatin (Homo sapiens) (P19883 whole entry, looked up): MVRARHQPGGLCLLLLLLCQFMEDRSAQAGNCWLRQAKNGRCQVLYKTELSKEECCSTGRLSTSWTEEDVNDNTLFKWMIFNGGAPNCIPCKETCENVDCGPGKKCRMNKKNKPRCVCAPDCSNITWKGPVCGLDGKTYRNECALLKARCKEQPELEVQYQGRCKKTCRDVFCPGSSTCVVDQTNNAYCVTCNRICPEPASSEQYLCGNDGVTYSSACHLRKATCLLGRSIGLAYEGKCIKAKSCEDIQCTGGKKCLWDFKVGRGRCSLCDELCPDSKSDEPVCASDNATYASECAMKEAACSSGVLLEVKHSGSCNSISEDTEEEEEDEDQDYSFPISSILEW

SMILES | composite z-score (Albumin (Bos taurus)) | composite Z-score [1] | composite z-score [2] | composite z-score [3] | composite z-score [4] | composite z-score [5] | composite z-score [6] | composite z-score (Sam68 (KHDRBS1)) | composite z-score [7] | composite z-score [8] | composite z-score [9] | composite z-score [10] | composite z-score [11] | composite z-score [12] | composite z-score [13] | composite z-score [14] | z-score [15] | composite z-score (Lefty1) | composite z-score [16] | z-score [17]
CCOC(=O)CCN1C(=O)[C@H]2[C@H]3[C@H](O)[C@H](O)CC(=NNC(=O)OCc4ccccc4)[C@@H]3CC[C@H]2C1=O | 0.576 | 0.406 (inactive) | -0.0864 | -0.117 | 0.21 | -0.0034 | 0.32 | 1.19 | 0.393 | 1 | 0.553 | 0.687 | 0.538 | 0.986 | 0.937 | 0.55 | 0.319 | 0.699 | 0.304 | 0.195 (inactive)
CCN1C(=O)[C@H]2[C@H]3[C@H](O)[C@H](O)CC(=NO[C@@H](C)c4cn([C@H](CO)Cc5ccccc5)nn4)[C@@H]3CC[C@H]2C1=O | 0.233 | 0.299 (inactive) | -0.0581 | -0.184 | 0.556 | 0.875 | 0.547 | 1.28 | 0.399 | 0.941 | 3.32 | 1.11 | -0.0643 | 0.752 | 0.579 | 0.894 | -0.719 | 0.926 | 1.05 | 0.465 (inactive)
COc1cccc([C@H]2Oc3ccc(OC)cc3C(=NOC[C@@H](O)COCc3ccco3)[C@@H]2O)c1 | -0.859 | -0.874 (inactive) | -0.235 | -0.0942 | -1.02 | -1.34 | -0.446 | -2.24 | 0.655 | -3.36 | 0.232 | -1.3 | 0.3 | -2.19 | -0.707 | -0.51 | -0.843 | -0.488 | -0.418 | -2.4 (inactive)
COC(=O)CC=C[C@@H](C)[C@@H](C=NOC[C@H]1O[C@H](c2ccccc2)C=C[C@@H]1Oc1ccc(OC)cc1)OC | 0.479 | -0.0708 (inactive) | -0.23 | -0.131 | -0.223 | -0.3 | -0.0842 | -0.379 | 0.303 | -0.766 | 0.162 | -0.499 | -0.103 | -0.313 | 0.22 | -0.435 | 0.0691 | -0.0398 | -0.0524 | 0.4 (inactive)
